Source: ChEMBL document CHEMBL2218924, “A broad activity screen in support of a chemogenomic map for kinase signalling research and drug discovery” (Biochem J, 2013)

Assays:
[1] = molecular target: T1, Ephrin type-A receptor 3 (Homo sapiens) (UniProt P29320); settings: at 10 µM
T1 sequence (whole entry): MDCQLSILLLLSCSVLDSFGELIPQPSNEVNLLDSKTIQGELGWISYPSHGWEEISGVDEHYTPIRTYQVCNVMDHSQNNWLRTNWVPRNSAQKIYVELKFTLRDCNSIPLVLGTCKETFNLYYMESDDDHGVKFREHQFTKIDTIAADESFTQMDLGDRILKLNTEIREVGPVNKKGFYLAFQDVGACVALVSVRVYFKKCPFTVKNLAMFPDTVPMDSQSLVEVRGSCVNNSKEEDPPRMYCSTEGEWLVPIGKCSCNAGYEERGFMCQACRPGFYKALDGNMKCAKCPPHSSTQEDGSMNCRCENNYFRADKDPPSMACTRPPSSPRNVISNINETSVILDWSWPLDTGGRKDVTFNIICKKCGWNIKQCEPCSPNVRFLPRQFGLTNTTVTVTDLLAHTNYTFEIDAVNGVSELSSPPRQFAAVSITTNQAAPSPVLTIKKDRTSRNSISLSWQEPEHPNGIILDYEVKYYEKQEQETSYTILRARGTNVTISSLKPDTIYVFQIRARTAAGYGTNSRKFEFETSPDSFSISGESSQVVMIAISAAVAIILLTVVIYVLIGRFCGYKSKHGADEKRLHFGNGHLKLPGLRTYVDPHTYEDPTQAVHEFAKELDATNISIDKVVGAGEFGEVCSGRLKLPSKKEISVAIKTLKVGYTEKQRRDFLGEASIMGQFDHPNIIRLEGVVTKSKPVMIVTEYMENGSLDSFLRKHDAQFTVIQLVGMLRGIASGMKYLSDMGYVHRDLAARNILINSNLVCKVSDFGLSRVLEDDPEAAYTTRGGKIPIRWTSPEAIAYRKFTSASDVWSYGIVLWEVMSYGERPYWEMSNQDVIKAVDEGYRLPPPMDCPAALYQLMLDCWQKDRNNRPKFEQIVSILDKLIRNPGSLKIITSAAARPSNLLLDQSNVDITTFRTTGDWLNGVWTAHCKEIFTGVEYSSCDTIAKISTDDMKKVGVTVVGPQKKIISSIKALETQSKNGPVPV

[2] = molecular target: Ephrin type-A receptor 4 (Homo sapiens) (UniProt P54764); settings: at 1 µM
[3] = molecular target: Ephrin type-A receptor 4 (Homo sapiens) (UniProt P54764); settings: at 10 µM
[4] = molecular target: Ephrin type-A receptor 5 (Homo sapiens) (UniProt P54756); settings: at 1 µM
[5] = molecular target: Ephrin type-A receptor 5 (Homo sapiens) (UniProt P54756); settings: at 10 µM
[6] = molecular target: Ephrin type-A receptor 7 (Homo sapiens) (UniProt Q15375); settings: at 1 µM
[7] = molecular target: Ephrin type-A receptor 7 (Homo sapiens) (UniProt Q15375); settings: at 10 µM
[8] = molecular target: T2, Ephrin type-A receptor 8 (Homo sapiens) (UniProt P29322); settings: at 1 µM
T2 sequence (whole entry): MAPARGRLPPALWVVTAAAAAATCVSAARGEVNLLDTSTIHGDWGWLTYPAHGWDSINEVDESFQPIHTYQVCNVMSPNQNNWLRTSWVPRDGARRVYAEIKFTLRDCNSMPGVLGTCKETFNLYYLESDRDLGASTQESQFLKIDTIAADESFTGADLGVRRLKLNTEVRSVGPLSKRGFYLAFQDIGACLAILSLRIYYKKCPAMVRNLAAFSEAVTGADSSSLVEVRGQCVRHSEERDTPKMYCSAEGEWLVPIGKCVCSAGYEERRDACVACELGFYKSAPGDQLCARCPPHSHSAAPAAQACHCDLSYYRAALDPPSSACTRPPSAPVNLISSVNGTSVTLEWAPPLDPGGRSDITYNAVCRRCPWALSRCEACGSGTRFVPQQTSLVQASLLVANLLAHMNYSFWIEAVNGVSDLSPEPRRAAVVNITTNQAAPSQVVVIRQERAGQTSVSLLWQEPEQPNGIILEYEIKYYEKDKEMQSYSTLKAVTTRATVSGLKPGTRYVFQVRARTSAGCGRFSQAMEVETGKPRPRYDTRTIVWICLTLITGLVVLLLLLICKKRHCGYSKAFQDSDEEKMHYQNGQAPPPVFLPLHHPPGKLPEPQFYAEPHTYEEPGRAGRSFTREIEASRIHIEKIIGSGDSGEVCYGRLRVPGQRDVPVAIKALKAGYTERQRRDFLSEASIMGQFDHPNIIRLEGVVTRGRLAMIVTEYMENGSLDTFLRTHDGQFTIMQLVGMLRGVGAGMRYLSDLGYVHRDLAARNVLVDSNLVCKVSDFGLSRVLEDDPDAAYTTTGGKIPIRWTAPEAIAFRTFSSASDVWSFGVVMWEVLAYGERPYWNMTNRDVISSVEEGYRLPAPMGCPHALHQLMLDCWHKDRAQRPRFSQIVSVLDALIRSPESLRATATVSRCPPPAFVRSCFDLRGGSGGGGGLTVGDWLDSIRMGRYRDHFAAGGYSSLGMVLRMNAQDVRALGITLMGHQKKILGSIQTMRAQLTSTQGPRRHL

[9] = molecular target: T2, Ephrin type-A receptor 8 (Homo sapiens); settings: at 10 µM
[10] = molecular target: T3, Ephrin type-B receptor 1 (Homo sapiens) (UniProt P54762); settings: at 1 µM
T3 sequence (whole entry): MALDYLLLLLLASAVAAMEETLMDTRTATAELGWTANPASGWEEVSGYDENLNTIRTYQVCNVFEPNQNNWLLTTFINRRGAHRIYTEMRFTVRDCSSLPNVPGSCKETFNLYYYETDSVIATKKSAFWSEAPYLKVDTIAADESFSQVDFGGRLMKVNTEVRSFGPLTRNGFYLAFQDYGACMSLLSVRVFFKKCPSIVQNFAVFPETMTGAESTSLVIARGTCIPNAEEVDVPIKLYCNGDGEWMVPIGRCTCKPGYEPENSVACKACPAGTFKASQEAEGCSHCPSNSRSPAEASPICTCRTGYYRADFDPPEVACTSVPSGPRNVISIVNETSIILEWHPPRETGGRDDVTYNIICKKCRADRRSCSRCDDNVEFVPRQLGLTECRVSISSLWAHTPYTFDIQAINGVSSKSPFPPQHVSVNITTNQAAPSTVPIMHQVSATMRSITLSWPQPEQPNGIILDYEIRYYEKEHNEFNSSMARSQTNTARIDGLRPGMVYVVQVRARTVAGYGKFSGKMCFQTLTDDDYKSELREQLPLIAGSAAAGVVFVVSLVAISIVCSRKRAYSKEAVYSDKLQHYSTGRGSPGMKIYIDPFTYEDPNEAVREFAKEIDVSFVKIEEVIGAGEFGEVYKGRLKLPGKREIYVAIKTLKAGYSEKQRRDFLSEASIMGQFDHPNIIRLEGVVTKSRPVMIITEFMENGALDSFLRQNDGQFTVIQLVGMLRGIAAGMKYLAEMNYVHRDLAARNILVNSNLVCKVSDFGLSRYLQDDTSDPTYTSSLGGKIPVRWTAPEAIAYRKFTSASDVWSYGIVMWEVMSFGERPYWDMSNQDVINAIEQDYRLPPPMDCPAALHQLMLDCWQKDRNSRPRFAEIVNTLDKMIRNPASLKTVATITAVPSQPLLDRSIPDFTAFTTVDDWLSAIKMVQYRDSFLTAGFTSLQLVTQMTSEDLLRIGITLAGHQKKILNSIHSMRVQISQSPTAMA

[11] = molecular target: T3, Ephrin type-B receptor 1 (Homo sapiens); settings: at 10 µM
[12] = molecular target: T4, Ephrin type-B receptor 4 (Homo sapiens) (UniProt P54760); settings: at 1 µM
T4 sequence (whole entry): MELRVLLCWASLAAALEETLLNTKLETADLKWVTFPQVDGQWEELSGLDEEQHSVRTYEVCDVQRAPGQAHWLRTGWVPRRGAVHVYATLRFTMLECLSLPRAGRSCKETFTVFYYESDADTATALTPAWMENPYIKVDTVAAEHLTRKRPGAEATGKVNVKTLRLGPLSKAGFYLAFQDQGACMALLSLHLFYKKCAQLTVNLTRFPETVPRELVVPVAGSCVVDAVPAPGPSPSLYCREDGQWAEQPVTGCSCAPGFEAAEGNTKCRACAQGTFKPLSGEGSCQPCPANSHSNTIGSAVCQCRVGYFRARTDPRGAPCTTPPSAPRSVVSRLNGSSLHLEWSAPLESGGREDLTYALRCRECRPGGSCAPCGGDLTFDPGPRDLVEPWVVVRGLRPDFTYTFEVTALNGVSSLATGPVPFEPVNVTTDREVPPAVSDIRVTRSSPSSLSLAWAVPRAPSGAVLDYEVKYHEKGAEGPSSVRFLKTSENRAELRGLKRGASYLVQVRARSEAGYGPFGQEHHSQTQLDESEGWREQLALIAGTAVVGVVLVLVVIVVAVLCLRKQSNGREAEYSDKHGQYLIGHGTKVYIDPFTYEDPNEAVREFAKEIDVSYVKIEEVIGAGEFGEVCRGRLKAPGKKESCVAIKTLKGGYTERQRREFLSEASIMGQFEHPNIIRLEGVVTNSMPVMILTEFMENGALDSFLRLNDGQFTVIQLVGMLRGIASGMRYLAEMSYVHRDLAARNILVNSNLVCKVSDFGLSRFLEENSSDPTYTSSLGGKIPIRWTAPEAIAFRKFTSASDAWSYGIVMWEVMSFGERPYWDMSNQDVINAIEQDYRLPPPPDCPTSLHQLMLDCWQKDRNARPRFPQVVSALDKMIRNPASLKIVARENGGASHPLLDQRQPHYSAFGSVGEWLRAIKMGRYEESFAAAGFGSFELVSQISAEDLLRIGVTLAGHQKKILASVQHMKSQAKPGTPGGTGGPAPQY

[13] = molecular target: T4, Ephrin type-B receptor 4 (Homo sapiens); settings: at 10 µM
[14] = molecular target: Receptor tyrosine-protein kinase erbB-4 (Homo sapiens) (UniProt Q15303); settings: at 1 µM
[15] = molecular target: Receptor tyrosine-protein kinase erbB-4 (Homo sapiens) (UniProt Q15303); settings: at 10 µM
[16] = molecular target: Focal adhesion kinase 1 (Homo sapiens) (UniProt Q05397); settings: at 1 µM

Chain of Receptor tyrosine-protein kinase erbB-4 (Homo sapiens) (Q15303 whole entry): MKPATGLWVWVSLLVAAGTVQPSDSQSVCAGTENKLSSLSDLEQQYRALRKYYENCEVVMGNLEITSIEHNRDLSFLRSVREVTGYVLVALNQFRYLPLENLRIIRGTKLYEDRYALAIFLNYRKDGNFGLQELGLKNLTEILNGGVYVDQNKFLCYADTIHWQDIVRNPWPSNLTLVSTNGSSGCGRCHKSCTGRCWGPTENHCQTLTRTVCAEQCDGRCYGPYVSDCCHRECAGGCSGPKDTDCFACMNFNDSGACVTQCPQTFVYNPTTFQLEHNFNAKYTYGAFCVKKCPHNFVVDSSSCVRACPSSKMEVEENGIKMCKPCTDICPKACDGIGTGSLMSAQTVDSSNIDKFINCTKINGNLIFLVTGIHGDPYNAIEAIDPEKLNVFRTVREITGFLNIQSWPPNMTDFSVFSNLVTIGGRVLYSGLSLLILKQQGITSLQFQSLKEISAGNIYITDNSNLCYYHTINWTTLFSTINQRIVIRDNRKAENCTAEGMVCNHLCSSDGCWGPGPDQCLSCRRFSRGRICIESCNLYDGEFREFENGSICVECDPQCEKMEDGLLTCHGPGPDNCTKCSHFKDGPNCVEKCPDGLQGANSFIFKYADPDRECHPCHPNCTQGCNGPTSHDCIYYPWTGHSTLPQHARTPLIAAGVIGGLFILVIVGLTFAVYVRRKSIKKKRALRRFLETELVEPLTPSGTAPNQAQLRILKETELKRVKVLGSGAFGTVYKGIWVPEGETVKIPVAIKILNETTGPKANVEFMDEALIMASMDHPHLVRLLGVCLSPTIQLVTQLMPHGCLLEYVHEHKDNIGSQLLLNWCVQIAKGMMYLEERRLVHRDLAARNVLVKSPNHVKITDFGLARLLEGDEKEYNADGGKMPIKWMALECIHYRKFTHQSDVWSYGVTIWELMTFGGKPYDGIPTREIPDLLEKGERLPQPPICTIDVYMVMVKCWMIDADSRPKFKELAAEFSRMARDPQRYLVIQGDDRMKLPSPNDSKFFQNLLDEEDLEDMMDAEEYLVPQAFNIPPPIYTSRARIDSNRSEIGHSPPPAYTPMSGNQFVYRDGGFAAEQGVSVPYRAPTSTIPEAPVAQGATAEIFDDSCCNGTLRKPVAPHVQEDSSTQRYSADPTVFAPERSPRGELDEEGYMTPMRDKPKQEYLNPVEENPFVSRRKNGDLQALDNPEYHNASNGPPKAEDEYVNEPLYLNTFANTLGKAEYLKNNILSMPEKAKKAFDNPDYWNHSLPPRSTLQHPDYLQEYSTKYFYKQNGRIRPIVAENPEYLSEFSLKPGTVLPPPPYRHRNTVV
Chain of Ephrin type-A receptor 7 (Homo sapiens) (Q15375 28-998 limits assumed): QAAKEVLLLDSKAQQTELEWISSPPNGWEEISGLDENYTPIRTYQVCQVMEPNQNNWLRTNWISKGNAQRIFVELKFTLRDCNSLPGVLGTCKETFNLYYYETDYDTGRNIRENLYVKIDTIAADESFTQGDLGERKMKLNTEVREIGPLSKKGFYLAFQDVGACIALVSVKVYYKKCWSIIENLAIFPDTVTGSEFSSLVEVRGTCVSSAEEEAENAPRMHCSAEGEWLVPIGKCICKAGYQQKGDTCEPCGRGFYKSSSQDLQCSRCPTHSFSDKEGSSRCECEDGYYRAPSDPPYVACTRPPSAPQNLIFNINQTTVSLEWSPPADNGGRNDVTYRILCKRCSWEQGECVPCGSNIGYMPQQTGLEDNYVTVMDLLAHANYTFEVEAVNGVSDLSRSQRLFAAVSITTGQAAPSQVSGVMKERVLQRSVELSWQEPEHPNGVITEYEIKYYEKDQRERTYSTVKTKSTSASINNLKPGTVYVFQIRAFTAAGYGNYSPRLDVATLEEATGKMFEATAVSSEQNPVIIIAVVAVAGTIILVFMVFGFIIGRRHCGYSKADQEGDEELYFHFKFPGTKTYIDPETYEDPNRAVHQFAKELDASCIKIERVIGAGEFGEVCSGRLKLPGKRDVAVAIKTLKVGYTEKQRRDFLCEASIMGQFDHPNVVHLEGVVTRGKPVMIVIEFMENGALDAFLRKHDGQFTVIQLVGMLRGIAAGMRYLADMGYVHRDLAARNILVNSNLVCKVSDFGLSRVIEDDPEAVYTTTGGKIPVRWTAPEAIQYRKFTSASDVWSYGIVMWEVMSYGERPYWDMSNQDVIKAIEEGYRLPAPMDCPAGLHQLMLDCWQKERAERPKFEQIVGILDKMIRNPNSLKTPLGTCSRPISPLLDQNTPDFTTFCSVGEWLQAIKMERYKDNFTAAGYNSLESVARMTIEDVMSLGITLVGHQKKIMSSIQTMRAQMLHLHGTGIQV
Chain of Ephrin type-A receptor 5 (Homo sapiens) (P54756 whole entry): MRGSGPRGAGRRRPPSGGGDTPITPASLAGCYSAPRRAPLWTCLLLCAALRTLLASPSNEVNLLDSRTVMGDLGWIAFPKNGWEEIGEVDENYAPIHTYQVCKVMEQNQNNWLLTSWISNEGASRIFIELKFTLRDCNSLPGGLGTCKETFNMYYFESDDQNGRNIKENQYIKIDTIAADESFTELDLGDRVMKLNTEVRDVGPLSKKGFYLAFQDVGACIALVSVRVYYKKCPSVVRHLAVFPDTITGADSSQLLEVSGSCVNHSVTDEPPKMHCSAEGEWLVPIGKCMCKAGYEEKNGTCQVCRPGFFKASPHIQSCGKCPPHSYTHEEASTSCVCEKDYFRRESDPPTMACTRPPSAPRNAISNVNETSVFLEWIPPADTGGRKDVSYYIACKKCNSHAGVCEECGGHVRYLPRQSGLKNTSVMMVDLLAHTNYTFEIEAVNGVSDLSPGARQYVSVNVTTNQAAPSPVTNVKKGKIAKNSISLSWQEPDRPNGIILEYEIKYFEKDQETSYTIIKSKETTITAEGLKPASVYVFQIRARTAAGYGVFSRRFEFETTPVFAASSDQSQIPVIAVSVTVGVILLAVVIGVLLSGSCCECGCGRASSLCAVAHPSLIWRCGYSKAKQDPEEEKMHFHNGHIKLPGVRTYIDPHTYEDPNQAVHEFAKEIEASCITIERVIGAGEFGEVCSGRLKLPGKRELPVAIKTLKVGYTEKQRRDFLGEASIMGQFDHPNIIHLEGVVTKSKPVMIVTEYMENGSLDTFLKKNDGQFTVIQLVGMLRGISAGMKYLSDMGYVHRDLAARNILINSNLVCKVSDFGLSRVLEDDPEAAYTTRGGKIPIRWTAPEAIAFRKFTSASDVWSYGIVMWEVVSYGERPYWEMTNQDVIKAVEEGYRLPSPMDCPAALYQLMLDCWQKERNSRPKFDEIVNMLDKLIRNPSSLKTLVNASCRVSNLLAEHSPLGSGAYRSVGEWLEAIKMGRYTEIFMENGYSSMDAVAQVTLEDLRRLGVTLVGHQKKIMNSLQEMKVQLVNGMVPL
Chain of Ephrin type-A receptor 4 (Homo sapiens) (P54764 whole entry): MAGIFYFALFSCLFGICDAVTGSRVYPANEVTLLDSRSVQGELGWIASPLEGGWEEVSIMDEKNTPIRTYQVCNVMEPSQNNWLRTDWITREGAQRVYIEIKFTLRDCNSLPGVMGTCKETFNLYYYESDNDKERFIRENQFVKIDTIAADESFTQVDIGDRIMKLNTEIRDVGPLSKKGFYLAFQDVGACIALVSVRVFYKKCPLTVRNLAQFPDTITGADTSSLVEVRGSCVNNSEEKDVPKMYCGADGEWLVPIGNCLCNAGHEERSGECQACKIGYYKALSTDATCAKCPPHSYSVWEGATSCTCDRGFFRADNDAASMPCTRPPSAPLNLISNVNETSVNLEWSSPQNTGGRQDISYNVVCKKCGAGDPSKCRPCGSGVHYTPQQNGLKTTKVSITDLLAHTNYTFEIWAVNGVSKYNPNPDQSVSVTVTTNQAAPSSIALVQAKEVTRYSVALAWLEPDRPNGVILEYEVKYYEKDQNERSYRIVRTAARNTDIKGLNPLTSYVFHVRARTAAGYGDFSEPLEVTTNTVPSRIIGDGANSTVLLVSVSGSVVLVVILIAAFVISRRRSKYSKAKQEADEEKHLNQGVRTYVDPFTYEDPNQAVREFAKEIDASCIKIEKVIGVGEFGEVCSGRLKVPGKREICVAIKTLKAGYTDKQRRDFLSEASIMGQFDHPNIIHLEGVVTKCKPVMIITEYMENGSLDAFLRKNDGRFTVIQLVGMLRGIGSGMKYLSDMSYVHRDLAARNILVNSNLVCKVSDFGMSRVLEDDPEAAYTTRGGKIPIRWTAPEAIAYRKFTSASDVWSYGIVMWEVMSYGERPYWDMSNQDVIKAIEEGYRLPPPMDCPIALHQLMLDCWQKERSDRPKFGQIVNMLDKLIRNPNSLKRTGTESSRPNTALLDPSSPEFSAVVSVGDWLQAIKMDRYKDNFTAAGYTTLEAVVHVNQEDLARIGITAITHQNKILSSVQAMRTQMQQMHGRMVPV

Row | SMILES | residual activity [1] [%] | residual activity [2] [%] | residual activity [3] [%] | residual activity [4] [%] | residual activity [5] [%] | residual activity [6] [%] | residual activity [7] [%] | residual activity [8] [%] | residual activity [9] [%] | residual activity [10] [%] | residual activity [11] [%] | residual activity [12] [%] | residual activity [13] [%] | residual activity [14] [%] | residual activity [15] [%] | residual activity [16] [%]
1 | Nc1nc(Nc2ccc(S(N)(=O)=O)cc2)nn1C(=S)Nc1c(F)cccc1F | 23 | 97 | 86 | 59 | 11 | 3 | -2 | 76 | 24 | 1 | -1 | 30 | 4 | 105 | 96 | 20
2 | N#CC(C#N)=C(N)/C(C#N)=C/c1ccc(O)cc1 |  |  |  | 125 | 96 | 91 | 81 |  |  |  |  | 116 | 119 | 95 | 76 | 132
